CRFR2-BP antag: antagonists of CRF-BP/CRF-R2 complex, primary screen, cell-based, HEK293, calcium dye fluorescence, uHTS; inhibition, % at 11.8 µM; CRF-induced calcium fluorescence; 350,000 compounds, 0.59% hits; AID 588475, 2011;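 active = inhibition of the ligand-induced calcium signal above about 50% at the single tested concentration, limit read from the data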
RTF Ca sens act: cardiac RTF calcium sensitivity activators, primary screen, biochemical, IANBD-TnC fluorescence, EC20 calcium. 340,000 compounds, 0.24% hits. IANBD-labeled TnC RTF fluorescence at EC20 calcium; 0% EC20 calcium, 100% full calcium. activation, % at 7.2 µM. Troponin I, cardiac muscle (Homo sapiens) + Troponin T, cardiac muscle (Homo sapiens) + …. AID 493008, 2010;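 active = activation above the mean over all tested compounds plus 3 SD, cut at about 30% in these data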;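 note: rise in fluorescence read as greater calcium sensitivity of cardiac thin filaments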
Myeloid diff MLP: induction of myeloid progenitor differentiation, primary screen, cell-based, flow cytometry, MLPCN library. ER-HoxA9 myeloid progenitors, lysozyme-GFP differentiation. calls only at 10 µM. 360,000 compounds, 1% hits. AID 624256, 2012;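 active = normalized GFP-positive differentiation at or above the plate's own cutoff, the solvent-only control mean plus 3 SD; inconclusive = no clear call, values can overlap the other calls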;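 note: cells exposed to compound for four days before flow analysis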
CRFBP-R2 agonist: agonists of CRF-BP/CRF-R2 complex, primary screen, cell-based, HEK293, calcium dye fluorescence, uHTS | 350,000 compounds, 0.46% hits | calcium dye fluorescence (FLIPR); percent of saturating CRF peptide response | AID 588473, 2011 | activation, % at 13.2 µM;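 active = activation of at least 50%, plus an integration ratio under a set limit after plate pattern correction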;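 note: plate controls were neutral control wells without compound for no effect and CRF at EC100 for full effect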
RTF Ca sens inh: cardiac RTF calcium sensitivity inhibitors, primary screen, biochemical, IANBD-TnC fluorescence, EC70 calcium. IANBD-labeled cardiac RTF, Ca2+ fluorescence. Troponin I, cardiac muscle (Homo sapiens) + Troponin T, cardiac muscle (Homo sapiens) + …. 340,000 compounds, 0.12% hits. inhibition, % at 7.15 µM;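 active = inhibition above the mean inhibition of all tested compounds plus 3 SD, cut at about 17% in these data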;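 note: assay run at fixed EC70 calcium of 1.6 mM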
Numbers without * were called inactive; i = inactive; ? = inconclusive; nt = no result shown; + = active, no number. Shown are actives, neighbours in structure and some others; about 2.2% of the full set was active somewhere.

SMILES | CRFR2-BP antag | RTF Ca sens act | Myeloid diff MLP | CRFBP-R2 agonist | RTF Ca sens inh
O=C1N/C(=C/c2ccc(N3CCOCC3)o2)C(=O)N1c1cccc(Cl)c1 | 70* | 6 | nt | 8 | 3
Cn1ncnc1SCc1cn2cccnc2n1 | 5 | 8 | i | 1 | 5
COc1ccc(NC(C)=O)c(C)c1 | -4 | 4 | i | 0 | -6
COc1cc(OC)c(OC)cc1NC(=O)CC1COc2ccccc2O1 (stereo not drawn) | 34 | 1 | i | -1 | -1
Nc1nc(-c2ccccc2)nn1S(=O)(=O)c1ccccc1 | 2 | 8 | i | -2 | 1
COc1cccc2c(C)nc(Nc3nc(CSc4nnc(C)s4)cc(=O)[nH]3)nc12 | 2 | -4 | + | -1 | -1
COc1ccc(C(=O)CC(=O)C(=O)Nc2cccc(C(C)=O)c2)cc1 | 4 | 2 | i | 0 | -5
Cc1nn(CC(=O)N2CCN(c3ccccc3)CC2)c(C)c1[N+](=O)[O-] | 10 | -10 | + | -2 | 7
O=C(CNC(=O)c1ccc(Cl)cc1Cl)OCC(=O)N1CCCC1=O | 6 | 7 | i | 2 | -6
O=C(Nc1nnc(-c2ccccc2)o1)c1nc2ccccc2s1 | -65 | 6 | i | 140* | -8
CC1CN(C(=O)COC(=O)c2cncc(Br)c2)CC(C)O1 (stereo not drawn) | 3 | nt | i | -1 | nt
O=C1/C(=C/c2cccnc2)SC(=S)N1c1ccccc1 | 12 | -1 | i | 2 | 0
COc1cccc(-c2nc(CS(=O)(=O)CC(=O)N3CCOCC3)c(C)o2)c1 | -11 | -1 | i | 2 | 1
CCN(CC)S(=O)(=O)c1ccc(Cl)c(C(=O)Nc2ccc(Cl)cc2[N+](=O)[O-])c1 | 3 | -10 | i | -1 | -3
CCOC(=O)Cn1c(=O)c(-c2cc(Br)ccc2N)nc2ccccc21 | -24 | 44* | + | 11 | -5
Cc1cc(O)ccc1C1(c2ccc(O)cc2C)OC(=O)c2ccccc21 | -31 | -6 | i | 1 | -6
CC(=O)Nc1ccc(Nc2c3c4c(cccc4n(C)c2=O)C(=O)c2ccccc2-3)cc1 | -18 | 178* | i | 31 | -142
N#Cc1ccsc1NC(=O)c1cccc([N+](=O)[O-])c1 | 63* | -4 | i | 66* | -22
O=C(Nc1ccc(Oc2ccccc2)cc1)C1CCCN(c2ncccn2)C1 (stereo not drawn) | -103 | 9 | i | 58* | -2
Cc1nc2ccccc2n1CCOc1ccc([N+](=O)[O-])cc1 | 96* | 5 | i | -2 | 1
Cc1csc(=Nc2ccccc2)n1Cc1ccco1 | 53* | -9 | i | -12 | -10
COc1ccc(C(=O)NNC(=S)NC(=O)c2ccco2)cc1 | 7 | 14 | i | 33 | -2
COc1ccc(/C=C/c2nc(-c3ccccc3)cc(=O)[nH]2)cc1 | 66* | -6 | i | -1 | -5
COc1ccc(C2CC(c3ccccc3)=NN2C(=O)COC(=O)c2cc(S(=O)(=O)N3CCOCC3)ccc2F)cc1 (stereo not drawn) | -6 | 3 | i | 1 | -2
O=C(CCN1CCN(c2ccc(F)cc2)CC1)Nc1ccccc1F | -5 | -4 | i | 0 | -1
SMILES | CRFR2-BP antag | RTF Ca sens act | Myeloid diff MLP | CRFBP-R2 agonist | RTF Ca sens inh
O=c1c2ccccc2sc2ccc(NCCCN3CCOCC3)cc12 | -100 | 10 | + | 102* | -11
COc1ccccc1/C=C/C(=O)N1CCOCC1 | 85* | 0 | i | -5 | -3
CC(C)(C)n1nc2c(c1NC(=O)COc1ccc(F)cc1)CS(=O)(=O)C2 | 7 | 2 | i | -1 | -2
CCOc1cc(N2CCOCC2)c(OCC)cc1NC(=O)c1cc(S(=O)(=O)N2CCOCC2)ccc1C | -1 | 2 | i | 1 | -9
CN(C)c1cc[n+](CC[n+]2ccc(N(C)C)cc2)cc1 | 6 | 3 | i | 0 | 12
CN(CC(=O)Nc1ccc2c(c1)OCCO2)CC(=O)Nc1ccc(F)c(F)c1F | 68* | -3 | i | 6 | -7
CC(=O)Cc1cc(O)c2ccccc2c1OC(=O)c1ccc(Br)cc1 | 68* | 0 | + | -2 | -18
COc1ccccc1NC(=O)CCC(=O)c1ccc(-c2ccccc2)cc1 | -11 | 8 | + | 2 | 3
Cc1cc(NNC(=O)c2ccccc2)nc(NNC(=O)c2ccccc2)n1 | -17 | 5 | i | -1 | -6
COc1ccc(C(=O)N2CCOC2CNC(=O)C(=O)NCc2ccccn2)cc1 (stereo not drawn) | -8 | nt | i | -1 | nt
CCc1ccc(OC2=NS(=O)(=O)c3ccccc32)cc1 | 1 | 4 | i | 0 | -5
COc1cccc(C2c3cc4c(cc3OC(C)(N3CCCC3)C2C)OCO4)c1O (stereo not drawn) | -5 | -7 | nt | 1 | -8
COc1ccc(CN2C(=O)CN(S(C)(=O)=O)CC2(C)C(=O)Nc2c(C)cccc2C)cc1OC (stereo not drawn) | nt | nt | i | nt | nt
Cc1ccc(OCC(=O)Nc2ccc3c4c(cccc24)CC3)c(C)c1 | -41 | 0 | + | 28 | 4
c1ccc(CCNc2nc3ccccc3n3nnnc23)cc1 | -133 | 7 | i | 82* | -6
CCC(=O)c1cn(CC(=O)Nc2ccc(C)cc2C)c2ccccc12 | 4 | -8 | i | 1 | 2
O=C(Nc1ccc(Br)cc1)NC1CCCCCCC1 | -6 | 1 | i | 7 | -3
Cc1c(/C=N/NC(=O)C(NC(=O)c2ccc3c(c2)OCO3)C(C)C)c2ccccc2n1C (stereo not drawn) | -186 | 7 | ? | 96* | 8
C=CCn1cnc2c(c1=O)c1nc3ccccc3nc1n2/N=C/c1cccc(OC)c1OC | 54* | 2 | i | 0 | -4
CNS(=O)(=O)c1cccc(C(=O)NCC(c2ccco2)N(C)C)c1 (stereo not drawn) | 111* | -4 | i | 0 | 10
Cc1cccc(C(=O)OC(C)C(=O)NCC2CCCCC2)c1O (stereo not drawn) | -13 | -1 | i | 1 | -7
COc1ccc([N+](=O)[O-])cc1NC(=O)c1ccccc1SC | 100* | 1 | i | -7 | 3
CCOC(=O)C1=NN(c2ccccc2)C2=NC(C)=C(C(=O)OC)C(c3cccs3)N12 (stereo not drawn) | 75* | -5 | i | 2 | -13
Cc1c(NC2=C(Cl)C(=O)N(c3ccccc3)C2=O)c(=O)n(-c2ccccc2)n1C | 19 | 0 | i | -1 | -3
C[C@@H]1CN([C@@H](C)CO)C(=O)CCCn2cc(nn2)CO[C@H]1CN(C)C(=O)Oc1ccccc1 | 0 | nt | i | 1 | nt
CCN1C(=O)S/C(=C\c2ccc(N3CCOCC3)cc2C)C1=O | -9 | 8 | i | 11 | -13

Assay outcomes from PubChem.
